Many of the other results were omitted from the sample, so hits are more common in it than they were.
KDM5B inhibitor: inhibitors of human KDM5B histone demethylase. Q9UGL1. KDM5B demethylase, FDH-coupled NADH fluorescence (FDH is formaldehyde dehydrogenase). Potency, µM (highest dose often 57.7 µM), most hits filed as inhibitors. hit rate 2.6% among 220,000; active = well fitted inhibition curve with a large enough effect; note: nearly all actives have a fitted effect of over 70% in size
Target sequence (Q9UGL1 whole entry, looked up): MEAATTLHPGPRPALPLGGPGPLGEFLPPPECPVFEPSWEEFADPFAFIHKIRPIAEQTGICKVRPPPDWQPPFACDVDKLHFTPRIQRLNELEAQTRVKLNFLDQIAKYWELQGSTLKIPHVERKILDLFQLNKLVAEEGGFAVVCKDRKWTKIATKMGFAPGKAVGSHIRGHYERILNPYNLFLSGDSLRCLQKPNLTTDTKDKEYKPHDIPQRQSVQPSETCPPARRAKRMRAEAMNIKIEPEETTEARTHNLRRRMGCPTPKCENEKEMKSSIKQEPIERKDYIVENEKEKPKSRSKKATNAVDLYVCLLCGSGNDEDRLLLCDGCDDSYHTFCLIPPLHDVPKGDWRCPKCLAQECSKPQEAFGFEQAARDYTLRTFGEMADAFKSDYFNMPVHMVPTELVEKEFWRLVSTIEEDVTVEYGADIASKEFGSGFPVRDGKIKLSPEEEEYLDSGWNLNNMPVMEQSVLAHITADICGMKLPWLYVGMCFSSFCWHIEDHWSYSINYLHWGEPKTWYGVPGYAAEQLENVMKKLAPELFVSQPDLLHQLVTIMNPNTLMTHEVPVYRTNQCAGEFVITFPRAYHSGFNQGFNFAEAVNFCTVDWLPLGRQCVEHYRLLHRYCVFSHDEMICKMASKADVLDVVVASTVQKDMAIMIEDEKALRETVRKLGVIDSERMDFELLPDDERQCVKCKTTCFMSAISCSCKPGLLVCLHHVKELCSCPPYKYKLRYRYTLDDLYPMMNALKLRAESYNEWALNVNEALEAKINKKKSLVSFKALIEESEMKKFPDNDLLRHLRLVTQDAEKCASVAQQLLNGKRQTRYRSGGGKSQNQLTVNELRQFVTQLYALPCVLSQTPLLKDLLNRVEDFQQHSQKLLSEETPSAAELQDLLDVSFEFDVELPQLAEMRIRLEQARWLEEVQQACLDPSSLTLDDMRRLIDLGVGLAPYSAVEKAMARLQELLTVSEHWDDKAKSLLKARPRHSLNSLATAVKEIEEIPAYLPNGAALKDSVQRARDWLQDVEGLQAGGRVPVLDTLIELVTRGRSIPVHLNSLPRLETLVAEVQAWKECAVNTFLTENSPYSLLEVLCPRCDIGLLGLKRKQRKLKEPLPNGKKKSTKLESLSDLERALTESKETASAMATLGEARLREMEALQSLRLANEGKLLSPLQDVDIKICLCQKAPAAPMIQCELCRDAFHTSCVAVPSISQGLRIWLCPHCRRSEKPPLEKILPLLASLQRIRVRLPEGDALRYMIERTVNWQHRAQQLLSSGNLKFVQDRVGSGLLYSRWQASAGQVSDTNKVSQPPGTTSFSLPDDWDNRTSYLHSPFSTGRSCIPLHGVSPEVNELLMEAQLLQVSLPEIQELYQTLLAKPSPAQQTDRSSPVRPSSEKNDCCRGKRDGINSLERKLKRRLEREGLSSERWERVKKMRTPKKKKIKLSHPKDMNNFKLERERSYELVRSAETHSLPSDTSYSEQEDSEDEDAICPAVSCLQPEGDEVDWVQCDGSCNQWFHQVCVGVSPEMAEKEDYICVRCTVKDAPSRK
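qHTS format, multiple compound concentrations. Buffer 50 mM HEPES pH 7.5/0.01% Tween-20; 200 nM KDM5BΔAP final; 10 min compound preincubation; substrate-mix levels 12.5 µM peptide, 25 µM α-KG, 0.25 mM NAD⁺; 30 min RT; ΔRFU.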
Hits are given with their value; i = inactive.

SMILES	KDM5B inhibitor
Cc1cc(C)cc(C(=O)NCc2nnc3cc(-c4nc(C5CC5)no4)ccn23)c1	i
COc1ccc(-c2cc(-c3ccc(N4CCOCC4)nc3)cn3cncc23)cn1	8.9µM
COc1ccc(NC(=O)C2CC(=O)N(c3n[nH]c4cccc(F)c34)C2)cc1 (centres undefined)	25.1µM
O=C(NCCc1ccncc1)C1CN(S(=O)(=O)c2ccccc2)CC12CCCCC2 (centres undefined)	i
Cc1ccc(C(=O)/C=C/c2ccc(C#N)cc2)o1	i
O=C(C1CCCC1)N(Cc1ccc2cc[nH]c2c1)C1CC1	i
Cc1cnc(NC(=O)CCc2ncc(-c3c(F)cccc3F)o2)s1	i
Cc1cn2nc(C(=O)NCc3ccc(F)cc3F)cc2c(N2CCCC2)n1	i
COC(=O)COc1cccc(N)c1	i
Cc1ccccc1NC1(c2nnnn2-c2ccccc2)CCCCC1	i
CN1CCN(c2cc(=O)c3ccnc(-c4cn[nH]c4)c3o2)CC1	28µM
Cc1ccc(S(=O)(=O)NCCc2cccc(Cl)c2)cc1	i
O=C(c1ccc(C(F)(F)F)cc1)N1CCCN(c2nc3ncccc3o2)CC1	i
Cn1nccc1-c1ncc2c(n1)OCCN(Cc1ccc(F)cc1F)C2=O	i
COCCCNC(=O)c1cc(C)nc2onc(C3CCNCC3)c12	i
CC1CCC2(CC1)NC(=O)N(Cc1coc(-c3cccs3)n1)C2=O (centres undefined)	i
Cc1ccc2nc(CSc3nnc(N4CCCC4)n3-c3cccc(Cl)c3)cn2c1	i
CNc1ccc(OC2CCN(C(=O)CCc3nc4ccccc4[nH]3)C2)nc1 (centres undefined)	28µM
O=C(c1ccc2cccnc2c1O)N1CCCC(CCc2ccccc2F)C1 (centres undefined)	11µM
COc1ccccc1-c1nc(C(=O)NCc2ccc3c(c2)OCO3)n2ccccc12	25µM
O=C1CC(c2ccc3c(c2)OCO3)c2c(c3ccccc3[nH]c2=O)O1 (centres undefined)	i
COc1cc(OC)c(C(=O)Oc2ccc(C#N)cc2OC)cc1OC	i
O=C(NC1CCCC1)c1csc(N2CCN(c3ccccc3F)CC2)n1	i
COc1cccc(NC(=O)CCc2c(C)c3ccc(C)cc3oc2=O)c1	i
COc1ccc(CCNC(=O)c2c(C)noc2-c2ccccc2OC)cc1	i
SMILES	KDM5B inhibitor
COc1ccc(CCNC(=O)c2ccc3c(c2)CCN3S(C)(=O)=O)cc1	i
O=C(CSc1ncc(-c2ccc(Cl)cc2)o1)Nc1cccc(F)c1	i
O=C(c1ccc2cc[nH]c2c1)N1CCc2c(nc3cc(-c4ccccc4)[nH]n3c2=O)C1	28.2µM
COc1ccc2oc(=O)c(-c3nc(-c4nonc4N)no3)cc2c1	i
CCNC(=O)N[C@H]1CO[C@H]2[C@@H]1OC[C@@H]2Nc1nccc(-c2cccc(F)c2)n1	32µM
CCCCn1c(=O)[nH]c(=O)c2c1nc(CCC(=O)Nc1ccc(C)cc1)n2CC(C)C	i
Cc1ccccc1NC(=O)N1CCN(c2ccc(=O)n(-c3ccc(F)cc3)n2)CC1	i
Cc1ccc(C2=NC3(CCN(C(=O)c4ccccc4Cl)CC3)ON2)cc1	i
COc1ccc(-c2nc3sc(CCNC(=O)c4cc(Cl)ccc4OC)c(C)n3n2)cc1	i
Cc1ccc(F)cc1NC(=O)C1CCCN1S(=O)(=O)c1ccc(Br)cc1 (centres undefined)	i
CNC(=O)Cn1nc(C(=O)N2CCC3(CC2)[C@H](O)C[C@@H]3O)cc1C	i
C=CCCC(CN1CCOCC1)Oc1ccc(Cn2ccnc2)cn1 (centres undefined)	i
O=C(NCc1c[nH]c2ncccc12)c1cccc2[nH]ccc12	35µM
O=C(NCc1ccc(F)cc1)c1nc(-c2cccc(C(F)(F)F)c2)c2ccccn12	i
O=C1NCC2(CCCN(C(=O)CCc3nc4ccccc4[nH]c3=O)C2)O1 (centres undefined)	22µM
Cc1ccc(NC(=O)Cn2c(N3CCCCC3)nc(C)c(C)c2=O)c(Cl)c1	i
CC1(CNc2ccccc2)COc2ccc(C(=O)NCCN3CCOCC3)cc2N1 (centres undefined)	i
CCOC(=O)C1=C(N)Oc2cc(O)ccc2C1c1ccccc1Cl (centres undefined)	i
O=C(N[C@H]1CCN2C(=O)c3cc(-c4ccccc4F)ccc3NC(=O)[C@H]12)c1cnccn1	i
CC(C)(C)c1nc2cc(NC(=O)c3cc[n+]([O-])cc3)ccc2o1	i
COc1ccc(-c2noc([C@@H]3CCCN3C(=O)COc3ccc(Cl)cc3)n2)cc1	i
Nc1nc(Nc2ccc(Cl)cc2Cl)nc(-c2cc3ccccc3o2)n1	i
O=S(=O)(NCc1ccc(Cn2cncn2)cc1)c1ccccc1F	i
CCOc1ccc(Nc2nc3ccccc3nc2NS(=O)(=O)c2cccc(Cl)c2)cc1	i
CC(NC(=O)c1ccc(SC(F)F)cc1)c1ccccn1 (centres undefined)	i
SMILES	KDM5B inhibitor
Cc1oc(-c2nc(C#N)c(N3CCOCC3)o2)cc1S(=O)(=O)N1CCCC1	i
CCN1CCCC1CNC(=O)CCNc1nc(Cl)nc2nc[nH]c12 (centres undefined)	i
CCCc1cc(C(=O)OCC(=O)NC(=O)NC2CCCC2)sc1C	i
COC(=O)c1c(Cc2cc(Cl)ccc2Cl)c[nH]c1C	i
Cc1cc(C)cc(Nc2nc(C)cc(=O)n2CC(=O)NC(C)CCc2ccccc2)c1 (centres undefined)	i
COCCN1C(=O)CS(=O)C12CCN(C(=O)c1cccc3[nH]ccc13)CC2 (centres undefined)	28µM
Cc1ccc(-c2nnc(SCC(=O)NCc3ccccc3)n2N)cc1	i
Cc1nc(C(=O)NC2CCN(c3ncccc3C#N)CC2)cs1	28µM
CNC(=O)c1ccc(NC(=O)C2CCCCC2)cc1	i
Cc1ccc(CNC(Cc2c[nH]c3ccccc23)C(=O)O)cc1 (centres undefined)	i
CCCn1c(CN(Cc2ccccc2)Cc2ccccc2)nc2c1c(=O)[nH]c(=O)n2C	i
CCOc1ccccc1C(=O)N1CCC2(CC1)CN(c1ncccn1)CC2CO (centres undefined)	32µM
COc1ccccc1-c1cnc(Nc2ccc(CN3CCN(C)CC3)cc2)c2c1CCO2	35µM
COc1cc(Cl)c(C)cc1NC(=O)C(C)N1CCN(S(=O)(=O)c2ccccc2C#N)CC1 (centres undefined)	i
O=C(NCc1ccnc2[nH]ccc12)c1cccc(Br)c1	32µM
CC(Sc1n[nH]c(-c2cccs2)n1)C(=O)Nc1cc(Cl)cc(Cl)c1 (centres undefined)	i
O=C(NCC1CCCO1)c1ccc2c(c1)CC(=O)N2Cc1ccccc1 (centres undefined)	i
CC(=O)Nc1ccc(S(=O)(=O)N[C@H]2CO[C@H]3[C@@H]2OC[C@@H]3Nc2nccc(-c3cccs3)n2)cc1	25µM
O=C(CSc1ccc2ccccc2n1)NCCc1ccc(F)cc1	i
COc1ccccc1Nc1nc2nccc(-c3ccco3)c2c(=O)[nH]1	i
COCCN1CC2(CCCN(C(=O)CNC(N)=O)C2)CCC1=O (centres undefined)	i
Cc1c(C(=O)N(CC#N)C2CC2)sc2ccccc12	i
Cc1ccccc1C(=O)NCCC1=CCCCC1	i
COc1ccc(-c2ccc(Cn3ccnc3)cn2)c2ccc(C)nc12	25µM
Cc1cc(C)c(CNC(=O)c2nc(-c3cccc(O)c3)cc3[nH]ccc23)c(=O)[nH]1	32µM
NCC(=O)N1Cc2ccccc2CC2(CCCCN2CC2CCCC2)C1 (centres undefined)	i
Cc1cccc(CN2CCC3(CC2)CCN(Cc2cccc(O)c2)CC3CO)n1 (centres undefined)	i
CC(C)(C)c1cc(C(=O)N2CCCC2)nn2cccc12	i
CCCOc1nccnc1NC1CCN(C(=O)NCc2ccco2)CC1	25µM
